hcDAF-12 act – activates DAF-12 receptor from parasite H. contortus. HEK293 hcDAF-12 lit1-tk-luc reporter, luminescence; 0% DMSO, 100% Δ7-dafachronic acid. activation, % at 6.8 µM. 370,000 tested, 1.4% active;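 active means activation above the mean of all tested compounds plus 3 SD, cut at about 5.5% in these data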
SMARCA2 activ – increases SMARCA2 function in MMTV reporter cells. MG213 cells, MMTV-luciferase reporter, dexamethasone, overnight. activation, % at 9.1 µM. 370,000 tested, 1% active. AID 652017; in the data active means activation above about 7.8%
DAX1 inh-1 – DAX1 (NR0B1) inhibition, primary screen. HEK293T StAR-luciferase reporter, SF-1/DAX-1 repression relief. inhibition, % at 6.8 µM. 370,000 tested, 1.1% active. AID 652010;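 active means inhibition above the mean over all tested compounds plus 3 SD, cut at about 3.6% in these data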;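 further: higher inhibition means more luminescence from relief of DAX-1 repression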
DAX1 inh-2 – NR0B1 (DAX1) inhibition | P51843 | HEK293 Gal4-DAX1 luciferase reporter, luminescence | inhibition, % at 6.75 µM | 340,000 tested, 0.99% active | AID 504766;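 active means inhibition above the mean over all tested compounds plus 3 SD, cut at about 4.2% in these data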;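 further: inhibition shows as a rise in luminescence from relieved DAX1 repression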
Target sequence (P51843 207-470 limits assumed): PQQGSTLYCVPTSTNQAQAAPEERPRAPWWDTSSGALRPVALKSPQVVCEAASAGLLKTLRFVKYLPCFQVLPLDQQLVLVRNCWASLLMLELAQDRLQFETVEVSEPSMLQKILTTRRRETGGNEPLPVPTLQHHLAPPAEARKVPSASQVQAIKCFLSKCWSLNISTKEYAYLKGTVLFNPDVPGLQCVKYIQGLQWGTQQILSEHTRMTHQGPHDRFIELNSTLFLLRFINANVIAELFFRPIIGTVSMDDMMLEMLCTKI
ssDAF12 agonist – S. stercoralis DAF-12 activation, primary screen. HEK293 ssDAF-12/GRIP1 lit1-tk-luc reporter, luminescence; % of 3 µM dafachronic acid response. activation, % at 6.8 µM. AID 652126. 370,000 tested, 1% active;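 active means activation above the mean over all tested compounds plus 3 SD, cut at about 0.9% in these data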
hgDAF-12 ag – agonists of H. glycines DAF-12 nuclear receptor. HEK293 GAL4-hgDAF12 UAS-luciferase reporter, agonist luminescence; normalized to butyrate control. activation, % at 6.8 µM. 370,000 tested, 1.8% active. AID 687014;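 active means activation above a cutoff set at the mean of all screened compounds plus 3 SD, cut at about 10% in these data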
SMARCA2 conf – SMARCA2 activation, confirmation screen; shares compounds with SMARCA2 activ; MG213 cells, MMTV-luciferase with dexamethasone, luminescence, overnight; MG213 cells expressing E1A, Rb sequestered; DMSO wells 0%, reference activator 100%; activation, % at 9.1 µM; 3,500 tested, 30% active;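 active means activation above its plate's cutoff, the mean activation of tested wells plus 3 SD, cut at about 7.9% in these data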
GAL4-VP16 Luc – GAL4-VP16 reporter activation counter-screen | activation, % at 9.1 µM | shares compounds with SMARCA2 activ | HEK293 GAL4-VP16 pG5luc reporter, luciferase luminescence; scaled: DMSO wells 0%, SAHA wells 100% | 3,500 tested, 41% active;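 active means activation above the solvent-only control well mean plus 3 SD, averaged across control plates, cut at about 5.2% in these data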
Each line names hits and unclear results; the compound was inactive in the other large screens (follow-up assays come after a bar, where shown). Compounds with a hit are over-represented: about 4.8% of the library has one in this group of screens.

COc1ccc(SCC(=O)Nc2ccc(N3CCN(C)CC3)c(F)c2)cc1	none
CCCCn1c(=N)n(CC(=O)c2ccc(OC)cc2)c2ccccc21	SMARCA2 activ 9.4 (no result: DAX1 inh-2) | SMARCA2 conf 19.8 | GAL4-VP16 Luc inactive
Cc1ccc(S(=O)(=O)N(C)Cc2ccc(C(=O)N/N=C3\CC(=O)CC(C)(C)C3)cc2)cc1	SMARCA2 activ 10 | SMARCA2 conf inactive | GAL4-VP16 Luc inactive
O=C1NC(=O)/C(=C\c2ccc(O)cc2O)S1	SMARCA2 activ 13.0 | SMARCA2 conf inactive | GAL4-VP16 Luc inactive
COc1ccccc1-c1cccc2[nH]c3c(c12)CCN1C(=O)[C@H]2[C@H](C)ON(C)[C@H]2C[C@@H]31	none (no result: DAX1 inh-2)
C=CCN(CC#Cc1ccccc1)Cc1ccc2c(c1)OCO2	none (no result: DAX1 inh-2)
COc1cc(C(=O)NCC(=O)NCCCSc2ccccc2)cc(OC)c1OC	SMARCA2 activ 8.0 | SMARCA2 conf inactive | GAL4-VP16 Luc inactive
CCCC1CCC2(CC1)CCC2OC(=S)Nc1ccccc1 (configuration not stated)	none (no result: SMARCA2 activ, DAX1 inh-1, DAX1 inh-2)
Oc1cccc(/C=N/N=C/c2cccc(O)c2O)c1O	SMARCA2 activ 12 | SMARCA2 conf 13 | GAL4-VP16 Luc 7.4
O=c1[nH]c2ccc(S(=O)(=O)Nc3ccc(-c4nnc5n4CCCCC5)cc3)cc2o1	SMARCA2 activ 12 | SMARCA2 conf inactive | GAL4-VP16 Luc inactive
Cc1[nH]nc2c1C(c1ccc(Br)cc1)N(Cc1ccccc1)C2=O (configuration not stated)	none (no result: DAX1 inh-2)
COc1ccc(NC(=O)c2ccc(C)cc2)c(OC)c1	SMARCA2 activ 14, hgDAF-12 ag 12 | SMARCA2 conf inactive | GAL4-VP16 Luc 6.8
CCCC[C@H]1C2CC(OC(=O)NCc3ccc(Cl)cc3)C(C2)[C@H]2CCCCN21 (some centres not stated)	none (no result: DAX1 inh-2)
Nc1[nH]c(C(=O)c2ccccc2)c(-c2ccc3ccccc3c2)c1C(=O)NCc1ccc(F)cc1	none (no result: DAX1 inh-2)
O=C(Nc1ccc(NC(=O)C2CC2)nc1)c1ccccc1F	SMARCA2 activ 8.6 | SMARCA2 conf inactive | GAL4-VP16 Luc 5.3
COc1cccc(C(=O)Nc2ccc(C)cc2)c1	SMARCA2 activ 11, DAX1 inh-1 4.0, ssDAF12 agonist 1.6 | SMARCA2 conf inactive | GAL4-VP16 Luc 6.6
O=C(Nc1ccc(-c2cn3c(n2)SCC3)cc1)c1ccco1	SMARCA2 activ 14 | SMARCA2 conf inactive | GAL4-VP16 Luc 10
CCCCCCCCN1C(=O)[C@@H](CC(=O)NCCCOC)C[C@@]2(C(=O)OC)C1=C[C@H](COCc1ccccc1)O[C@@H]2C	none (no result: DAX1 inh-2)
Cc1nc(SCC(=O)c2cccs2)c2oc3ccccc3c2n1	SMARCA2 activ 8.5 | SMARCA2 conf inactive | GAL4-VP16 Luc 11
Cc1ccc(OCc2nn3c(C4CCCCC4)nnc3s2)cc1	none (no result: DAX1 inh-2)
Cc1ccc(Nc2nc(COC(=O)COc3ccc(C=O)cc3)cs2)cc1	SMARCA2 activ 9.8 | SMARCA2 conf 8.1 | GAL4-VP16 Luc 9.0
CC1CCCCN1S(=O)(=O)c1ccc(S(=O)(=O)N2CCCC2)cc1 (configuration not stated)	SMARCA2 activ 8.9 | SMARCA2 conf inactive | GAL4-VP16 Luc inactive
CC1CCCC(NC(=O)COC(=O)c2cccs2)C1C (configuration not stated)	none
O=C(NNC(=O)C1CC2CCC1C2)c1sc2ccccc2c1Cl (configuration not stated)	SMARCA2 activ 8.4, hgDAF-12 ag 12.9 | SMARCA2 conf inactive | GAL4-VP16 Luc inactive
CC(C)=CCNc1ncnc2c1c(C#N)cn2C1OC(CO)C(O)C1O (configuration not stated)	SMARCA2 activ 41.2 | SMARCA2 conf 58.9 | GAL4-VP16 Luc inactive
COC(=O)c1cc2c(c3c4ccccc4n(S(=O)(=O)c4ccc(OC)cc4)c13)C(=O)N(Cc1ccc(C(F)(F)F)cc1)C2	none (no result: DAX1 inh-2)
COc1ccc(/C=N/N=C2/NC(=O)C(c3ccccc3)(c3ccccc3)S2)cc1	SMARCA2 activ 8.3 | SMARCA2 conf inactive | GAL4-VP16 Luc inactive
C=CCOn1c(=O)c(-c2ccccc2)[n+]([O-])c2ccccc21	none
CCCCNC(=O)C[C@H]1C[C@@]2(C(=O)OC)C(=C[C@H](C3CCCC3)O[C@@H]2C)N(Cc2ccccc2)C1=O	none (no result: DAX1 inh-2)
CCCCNC(=O)O[C@H]1CC[C@@]23CCCN2C(=O)CCC[C@H]3C1	none (no result: SMARCA2 activ, DAX1 inh-1, DAX1 inh-2)
O=C(CSc1nnc(SCc2cccc3ccccc23)s1)c1ccc(F)cc1	none (no result: DAX1 inh-2)
O=C(CCc1nnc(C2(c3ccc(Cl)cc3)CCC2)o1)N1CCCC(O)C1 (configuration not stated)	none
CN(CCCOC(=O)c1cc2ccccc2o1)C1CN(Cc2cn(Cc3ccc([N+](=O)[O-])cc3)nn2)S(=O)(=O)C1 (configuration not stated)	none (no result: DAX1 inh-2)
O=S1(=O)N[C@@H](Cc2ccccc2)COc2cccc(NCCCN3CCOCC3)c21	none (no result: DAX1 inh-2)
O=C(O)Cn1nc(-c2ccccc2)cc1-c1ccccc1	none
C/C(=N\NC(=O)c1nnn(-c2nonc2N)c1C)c1ccc(OCc2ccccc2)cc1	SMARCA2 activ 14.4 | SMARCA2 conf inactive | GAL4-VP16 Luc 6.1
COc1ccc(C=C2NC(=S)NC2=O)cc1	none
Cc1cc(C)cc(NC(=O)CCc2c(C)nn(-c3ccc(N4CCCCC4)nn3)c2C)c1	SMARCA2 activ 11, DAX1 inh-1 4.1 | SMARCA2 conf inactive | GAL4-VP16 Luc 6.3
COc1ccccc1CNC(=O)N1CCN(Cc2nc3ccccc3c(=O)[nH]2)CC1	none (no result: DAX1 inh-2)
CC(C)Oc1ccc(C2CC(=O)N(c3cccc(C(=O)O)c3)C2=O)cc1 (configuration not stated)	SMARCA2 activ 9.8 | SMARCA2 conf inactive | GAL4-VP16 Luc inactive
Cn1cc(Br)c(C(=O)Nc2sc3c(c2C(N)=O)CCC3)n1	SMARCA2 activ 8.7 | SMARCA2 conf inactive | GAL4-VP16 Luc 6.7
CCCc1nc(SCC(=O)c2ccc(F)cc2)c2ccccc2n1	SMARCA2 activ 8.3 | SMARCA2 conf inactive | GAL4-VP16 Luc inactive
CC(C)CCN(C(=O)Cc1ccccc1F)c1c(N)n(Cc2ccccc2)c(=O)[nH]c1=O	none
CCN1CCCCC(NC(C)=O)C1=O (configuration not stated)	none (no result: DAX1 inh-2)
Cc1ccc(-c2cc(C(=O)NN=Cc3ccc(-c4ccccc4)cc3)[nH]n2)cc1	none (no result: DAX1 inh-2)
CCCCCCCCN1C(=O)[C@@H](CC(=O)NCCCOC)C[C@@]2(C(=O)OC)C1=C[C@H](C(C)C)O[C@@H]2C1CC1	none (no result: DAX1 inh-2)
COc1ccc(-c2nn3c(C4CCCCC4)nnc3s2)cc1OC	SMARCA2 activ 12 | SMARCA2 conf inactive | GAL4-VP16 Luc inactive
